About 8,600 (12%) of roughly 69,000 compounds showed an effect of 50% or more. For the sample, strong results were picked, then their nearest neighbours and some compounds at random.
The compounds below were run on Plasmodium berghei (assay: Screen against P. berghei liver stage (PbLuc), transformed with Luciferase, at 10uM). Conditions: tested at 10 uM.
Type: functional, HepG2

SMILES	INHIBITION [%]
CC(C(=O)N1CCCN(Cc2cnn(C(C)C)c2)CC1)n1ccnc1 (configuration not stated)	48.1
O=C(c1cc2c(s1)CCC2)N1CCN(c2cnccn2)CC1	-8.66
CS(=O)(=O)Nc1ccn(Cc2ccc(Cl)cc2)n1	58.2
CN(C)C(=O)c1cccc(C2CCN(c3ncccn3)CC2)n1	-19.7
O=C(Cc1cccs1)Nc1cnn(C2CCOCC2)c1	71.3
Cc1nc(CN(C)C2CCN(Cc3nnc(C4CC4)o3)C2)no1 (configuration not stated)	-55.4
Cc1cccc(CN2CCC3(CCN(c4ccccn4)C3)C2=O)c1 (configuration not stated)	20.7
O=S(=O)(CCN1CCCC1Cn1cncn1)c1ccccc1 (configuration not stated)	-43.6
CN1CCN(Cc2cn3c(n2)CN(Cc2ccncc2)CC3)CC1	82.9
COc1c(C2CCCN2C(=O)c2cnccn2)c(C)nn1C (configuration not stated)	5.7
COc1cc(CNc2nc(N3CCOCC3)ns2)cc(OC)c1OC	8.05
O=S(=O)(C1CC1)N1CCC2(CN(c3ncccn3)C2)C1	54.8
Cc1cccnc1NCCNC(=O)c1cnc(-c2cccs2)nc1O	14.9
O=C(CCN1C(=O)CCC1=O)Nc1ccc(OCC(F)(F)F)nc1	39.4
COc1ccc(-c2cc(CNc3ncnc4c3CCNCC4)no2)cc1	94.1
COCCN1CCC(CNC(=O)c2c[nH]c(=O)c(Cl)c2)CC1	-16
O=C(O)CN1CCC(F)(F)C2(CCN(c3ccccc3)C2)C1 (configuration not stated)	53.9
O=C(NC1CC1)c1cc(C(F)(F)F)cc(C(=O)NC2CC2)n1	5.21
CNC(=O)c1sccc1S(=O)(=O)NC	46.6
O=C1CN(C(=O)CC2c3ccccc3CCc3ccccc32)CCN1	42.1
O=C(Cc1ccc2c(c1)OCCO2)N1CCN(c2cnccn2)CC1	-5.25
CN1CCN(C(=O)NC2CCCC2)Cc2cccnc21	-29.3
COc1cnc(N2C[C@@H](CN3CCOCC3)[C@@H](CO)C2)nc1	-35
Cn1cc(CN2CCCN(C(=O)c3ccccn3)CC2)cn1	-13.35

SMILES	INHIBITION [%]
Cc1ccc(S(=O)(=O)NCCOc2ccc3nnc(C)n3n2)s1	57.4
CC(C)CN(C)S(=O)(=O)c1ccc(Cl)cc1C#N	-10.4
Cc1ccc(CN2CC[C@@H](O)[C@@H]2Cc2ccccc2)o1	42.3
O=S(=O)(C1CC1)N1CCc2ncnc(N3CCCC3)c2CC1	-17.7
CCN1Cc2c(C(=O)NCC3CC3)ncn2-c2ccccc2S1(=O)=O	0.139
COCC(=O)N1CCCC(c2cccc(-n3ccnc3)n2)C1 (configuration not stated)	36.7
Cc1ccc(C(=O)N2CCC(c3noc(-c4cccnc4)n3)CC2)cn1	42.6
CC(=O)N1CCC(NC(=O)CN2CCCc3c(C)ccc(F)c32)CC1	-7.13
CCCN1CCC(N2CCC(Cn3cc(C4CC4)nn3)CC2)CC1	52.2
Cc1ccccc1N1CCCN(C(=O)CCc2nncn2C)CC1	49.3
CS(=O)(=O)c1cccc(OCC(=O)N2CCCC2c2ccccc2Cl)c1 (configuration not stated)	85.2
CN(C)S(=O)(=O)N1CCC2(COCc3cnc(NCC4CC4)nc32)C1 (configuration not stated)	62.8
CCN1CCC2(CC1)CC(NC(=O)NC)c1cc(C)ccc12 (configuration not stated)	-25
CC(C)c1ccc(OCn2ccc(C(=O)N3CCCC3)n2)cc1	83.4
Cc1cc(-c2cc(S(=O)(=O)N3C[C@H](C4CC4)[C@@H](N)C3)c(C)s2)[nH]n1	25.5
CN(C)C(=O)N1CCCC2(CCN(Cc3ccc(Cl)c(F)c3)C2)C1 (configuration not stated)	16.9
N#Cc1ccc(CN2CCOCC2)cc1	40.6
Nc1nccnc1C1CN(C(=O)c2ccnnc2)CCO1 (configuration not stated)	26.8
Cn1cc(CN2CCC(c3ccncc3)CC2)cn1	23.35
CC(NC(=O)N1CCC[C@H]1CO)c1noc(-c2ccccc2)n1 (some centres not stated)	8.38
NC(=O)CSc1ccccc1NCc1nc(Cc2ccccc2)no1	-75.4
COCCCN1C(=O)CC[C@H]2CN(c3ccnc4ccccc34)CC[C@H]21	63.9
c1ccc(N2CCOC3(CCCN(c4nncs4)C3)C2)nc1 (configuration not stated)	3.95
COc1ccccc1Cc1nnc(SCCS(C)(=O)=O)o1	53.8

SMILES	INHIBITION [%]
O=C1N(CCc2ccccc2)CCCC12CCN(C(CO)CO)C2 (configuration not stated)	-33.9
COc1ncccc1CN1CCn2c(C(=O)N3CCCC3)cnc2C1	7.24
O=C(NC1CCC1)c1cccc(S(=O)(=O)NCc2nc(C3CC3)no2)c1	-9.2
Cc1ccc(C(=O)N2CCCC(Nc3ccc(F)cc3)C2)cc1 (configuration not stated)	36
Cn1nc(C2CCN(C(=O)c3cnccn3)C2)cc1CCO (configuration not stated)	45.2
Cc1ncccc1Oc1cncc(C2CCCN2Cc2cncn2C)n1 (configuration not stated)	32.8
CC(C)=CCN1C[C@@H]2CC[C@H]1CN(Cc1cc(=O)[nH]c(=O)[nH]1)C2	39
Cc1nc(CN2CCN(c3ncnc4ccccc34)CC2)no1	94.1
CN(C)C(=O)NCc1cc(=O)n2c(n1)CN(Cc1ccoc1)CCC2	5.41
O=C(NCCN1CCCCC1)c1ccoc1	16.1
O=C(Nc1ccc(F)cc1)C(c1ccccc1)N1CCOCC1 (configuration not stated)	-3.94
COc1ccc(NC(=O)c2ccccc2NCc2ncnn2C)cc1	47.4
Cc1occc1C(=O)NCC(=O)NCCCOc1ccc(F)cc1	54.5
Cc1cccc(C)c1NC(=O)CC(CN1CCN(C)CC1)C(=O)O (configuration not stated)	5.21
CCCn1nc(C2CCNCC2)n(Cc2ccccc2)c1=O	26.8
Cn1nccc1C(=O)NC(C)(C)c1noc(C(C)(C)C)n1	12.7
Cc1noc(C(C)C)c1C(=O)NS(=O)(=O)c1ccc(Cl)cc1	-28.4
Cc1ccc(CN2Cc3nnn(C)c3C(COCC3CC3)C2)s1 (configuration not stated)	71.8
Cc1cc2n(n1)CC(CNC1CCN(c3ccccn3)CC1)CN2 (configuration not stated)	31.4
COCCOc1cccc(C(=O)N2CCCC(n3ccnc3C)C2)c1 (configuration not stated)	44.3
CCS(=O)(=O)CCN(C)C(=O)NC(C)c1ccc(C)s1 (configuration not stated)	22.6
Cc1nc(C2CCN(Cc3ncc[nH]3)CC2)no1	20.8
OC(COCc1ccc(Cl)cc1)CN1CC(n2cccn2)C1 (configuration not stated)	-3.6
CC(C)CNC(=O)c1cc(C2CC2)nc2onc(C3CCNCC3)c12	13.5

SMILES	INHIBITION [%]
O=C(CCc1cccnc1)N1CCCCC1c1ccn2ccnc2n1 (configuration not stated)	45.6
Cn1cc(N2CC[C@@H]3CN(Cc4ccncc4)C[C@H]3C2=O)cn1	58.4
COC(=O)NCC(=O)NCc1nn(-c2ccccc2)c2c1CCC2	24.75
COCC(=O)N1CCCC2(CCN(c3ccccc3)C2=O)C1 (configuration not stated)	71.9
Cc1ccc(OCCn2cnc3oc(C)c(C(=O)O)c3c2=O)cc1	-1.04
CCc1sc(-c2nnc(CNCCn3cc(C)cn3)o2)cc1C	30.8
CCOC(=O)N1CCN(C(=O)c2cc(-c3ccc(C)cc3)on2)CC1	23.4
CS(=O)(=O)c1ccc(C(=O)N2CCCC(n3ccnc3)C2)cc1 (configuration not stated)	-9.76
O=C(c1cscn1)N1C[C@@H](Oc2cccnc2)[C@H]2OCCC[C@H]21	2.58
O=c1[nH]nc(CCCN2CCOCC2)n1Cc1cccc(F)c1	10.3
c1cc(N2CCOCC(Cc3ccc4[nH]ccc4c3)C2)ncn1 (configuration not stated)	3.91
CCc1nc(NC2CCN(CC(=O)NC3CC3)CC2)c2cnn(C)c2n1	21.8
COCCN1CCC(c2cncc(-c3ccccc3C)n2)CC1	46
CCc1[nH]c2c(CNc3nccc(N)n3)cc(C)cc2c1C	37.4
O=C(NCc1cc[nH]n1)NCC(c1ccccc1)N1CCOCC1 (configuration not stated)	15.8
CSC1(CNC(=O)NC(C)c2ccc(F)c(F)c2)CCOCC1 (configuration not stated)	65.3
c1cc2cc[nH]c2c(CC2CN(Cc3cscn3)C2)n1	53.6
CCOc1cc(CN2CCCC2)ccc1Oc1cccc(C#N)n1	47.6
CS(=O)(=O)NC[C@]12COC[C@H]1CN(C(=O)N1CCCC1)C2	21.3
O=C(NCCC(=O)N1CCCCCC1)c1c(O)cc(F)cc1F	29.5
NC(=O)C1CN(c2ccc3cc(Br)ccc3n2)CCO1 (configuration not stated)	37.1
O=C(Nc1cccnc1N1CCSCC1)c1cc2c(s1)CCCCC2	19.8
CN(Cc1ccco1)c1ccc(C(=O)NCCCc2ccccn2)cn1	58.2
C[C@@H](O)CNC(=O)CCc1nc2cccnc2[nH]1	-2.13

SMILES	INHIBITION [%]
CCN(CC)CC1CN(CCc2ccccc2)Cc2nccn2C1 (configuration not stated)	0.139
CNC(=O)c1cn[nH]c1C1CCCN1C(=O)c1ccccn1 (configuration not stated)	-20.6
CN(C)[C@@H]1CCN(S(=O)(=O)C2CC2)[C@H]1Cc1ccccc1	27.5
Fc1cnc(N2CCO[C@H]3CN(CC4CCC4)C[C@H]32)nc1	12.2
CC(=O)N1CCC(NC(=O)c2cc(Cl)ccc2O)CC1	61
CNS(=O)(=O)c1cnccc1N1CCN(C(C)C)CC1	-5.26
O=C1NC2(Cc3ccccc31)CN(CC1CCOCC1)C2	35
Cc1ccc(CN2CCN(C(=O)CCc3nc(Cl)n[nH]3)CC2=O)cc1	29.4
O=C1NCCN(C(=O)CCN2CCCO2)C1c1cccc(F)c1 (configuration not stated)	5.15
NC(=O)c1ccc(C2CN(Cc3ccc(F)cc3)CCO2)nc1 (configuration not stated)	31.3
CS(=O)(=O)N1CCCC12CCCN(C(=O)c1ccc3[nH]ccc3c1)C2 (configuration not stated)	57.9
CN1CCC(c2nnc(CN3CCCCC3)n2C)CC1	25.4
CC(CN(C)C(=O)c1cn(C)nc1-c1ccc(F)cc1F)C(=O)O (configuration not stated)	24.4
COc1cc(-c2cc(NC3CCCC3)nc3[nH]ccc23)nc(N)n1	42.1
Cc1cccc(N2CCC3(CCN(Cc4ccccn4)CC3)CC2)n1	15.3
CCOc1cccc(C(=O)N2CCCn3nc(CCC(=O)O)cc3C2)c1	-19
CCn1c(NCc2ccc(OC)cc2)nc2c(C)nn(C)c2c1=O	13.5
O=C(CC1CC2(CCN(CC3CC3)CC2)c2ccccc21)NC1CCC1 (configuration not stated)	34.4
CCN(CC)S(=O)(=O)N1CCCC(c2ncc3c(n2)CCN(C)C3)C1 (configuration not stated)	43.25
Cc1nn(-c2ccc(C(=O)O)cc2)c2c1C(C(F)(F)F)SCC(=O)N2 (configuration not stated)	-14.3
CN(CCC(N)=O)Cc1cc(Br)cs1	24

— ChEMBL document CHEMBL4513216, “Probing the Open Global Health Chemical Diversity Library for Multistage-Active Starting Points for Next-Generation Antimalarials” (ACS Infect Dis, 2020)
